RORgamma inh: qHTS for inhibitors of ROR gamma transcriptional activity; AID 2551, 2010; Drosophila S2 Gal4-RORgamma UAS-luciferase reporter, 20 h; 5.4% of 310,000 active; Potency, µM (top dose mostly 53.6 µM), without a hit: top-dose activity change, negative = inhibition, hits mostly inhibitors; also: potency is read from the fitted curve at half-maximal effect; nearly all actives have a fitted effect of over 60% in size
Target sequence (P51450 whole entry, looked up, the tested form may be a part): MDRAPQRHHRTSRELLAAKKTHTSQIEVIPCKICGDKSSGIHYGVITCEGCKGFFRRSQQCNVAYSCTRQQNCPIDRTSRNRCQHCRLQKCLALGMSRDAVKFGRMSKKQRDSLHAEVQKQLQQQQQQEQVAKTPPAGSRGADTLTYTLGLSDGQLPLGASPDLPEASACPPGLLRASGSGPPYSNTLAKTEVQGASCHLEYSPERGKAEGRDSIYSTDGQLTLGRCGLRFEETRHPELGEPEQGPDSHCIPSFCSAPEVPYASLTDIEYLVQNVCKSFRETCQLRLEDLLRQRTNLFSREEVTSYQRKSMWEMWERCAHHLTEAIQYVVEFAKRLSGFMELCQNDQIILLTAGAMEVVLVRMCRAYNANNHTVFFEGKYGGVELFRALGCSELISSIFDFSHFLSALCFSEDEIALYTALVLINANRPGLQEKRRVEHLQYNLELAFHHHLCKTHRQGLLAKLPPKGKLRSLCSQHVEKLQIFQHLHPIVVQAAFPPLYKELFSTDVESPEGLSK
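Drosophila Schneider cells stably carrying a metallothionein-driven Gal4 DBD–ROR gamma fusion and a UAS-Photinus luciferase reporter were exposed to compound for 1 hr, then induced with copper sulfate (700 uM final) for 20 hr at ambient temperature before luminescence reading.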
DT40 TDP1 no CPT: qHTS for Inhibitors of human tyrosyl-DNA phosphodiesterase 1 (TDP1): qHTS in cells in absence of CPT; DT40 Tdp1-/- hTDP1 cells, no CPT, ATP luminescence, 48 h; Potency, µM (doses to about 46.2 µM), without a hit: at the highest dose activity change, negative = growth inhibition, usual class: inhibitors; 15% of 420,000 active; also: potency is read from the fitted curve at half-maximal effect; nearly all actives have a fitted effect of over 55% in size
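Growth of hTDP1-complemented DT40 Tdp1-knockout cells is measured by ATP luminescence after at least 48 hr compound exposure at 37 °C, with DMSO substituting for the 20 nM CPT used in the parallel screen.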
ELG1 repair inh: qHTS screen for small molecules that inhibit ELG1-dependent DNA repair in human embryonic kidney (HEK293T) cells expressing luciferase-tagged ELG1; HEK293T ELG1-luciferase reporter, luminescence, 16 h; DNA damage induced by 5-fluorouridine; Potency, µM (doses to about 46.1 µM), without a hit: top-dose activity change, negative = inhibition, most hits filed as inhibitors; 2.3% of 330,000 active; also: potency is read from the fitted curve at half-maximal effect; nearly all actives have a fitted effect of over 55% in size
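Cells (2,000 per well) received 5-fluorouridine plus test compound or DMSO and were incubated 16 hr at 37 °C, 5% CO2. Luciferase activity was read by luminescence 30 min after ONE-Glo addition; signal suppression marked inhibition of damage-induced ELG1 function.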
DT40 TDP1 CPT: qHTS for Inhibitors of human tyrosyl-DNA phosphodiesterase 1 (TDP1): qHTS in cells in presence of CPT; Potency, µM (titrated, usually from 46.2 µM), without a hit: at the top dose activity change, negative = growth inhibition, most hits filed as inhibitors; 12% of 420,000 active; chicken DT40 Tdp1-/-;hTDP1 cells + 20 nM CPT, ATP luminescence, 48 h; also: potency is read from the fitted curve at half-maximal effect; nearly all actives have a fitted effect of over 55% in size
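Chicken DT40 Tdp1-/- cells stably complemented with human TDP1 were seeded at 400 cells/well in medium containing 20 nM camptothecin, exposed to pin-transferred compounds, and grown at 37 °C for at least 48 hr. Viability was read as ATP luminescence.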
IL1B secr inh: qHTS for Inhibitors of Inflammasome Signaling: IL-1-beta AlphaLISA Primary Screen; THP-1 LPS/ATP IL-1B secretion, AlphaLISA, 16 h; hits give low values; activity change, % at 57.5 µM; 4.7% of 360,000 active; in the data active = activity change below about -50%; inconclusive = mostly about -30% to -49%
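Secreted IL-1B measured by AlphaLISA bead assay after 16 h compound exposure of THP-1 cells; compounds (final up to 57.5 uM) added 1 h before LPS (250 ng/mL) and ATP (1.25 mM) stimulation; lower signal means less secretion.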
Gal4-VP16 FLuc: VP16 counterscreen qHTS for inhibitors of ROR gamma transcriptional activity; Drosophila S2 Gal4-VP16 UAS-luciferase, luminescence, 20 h; Potency, µM (highest dose often 53.6 µM), inactives show at the highest dose activity, negative = inhibition, hits mostly inhibitors; 3.5% of 310,000 active;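 also: Gal4-VP16 expression switched on by copper sulfate through the metallothionein promoter; potency is read from the fitted curve at half-maximal effect; nearly all actives have a fitted effect of over 50% in size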
* = called active by the depositor; i = inactive; ? = inconclusive; / = not tested or not shown; [ ] = dose if it differs, or a comment. A selection: hits, their analogues and other compounds. The true share with any hit is near 21%. Unless noted, calls follow the shape of the dose curve; as a rule, active = well fitted curve in the direction sought with a large enough effect; inconclusive = small, poorly fitted or top-dose-only effect, or another doubt; inactive = no such curve, though single readings can be large; an effect the other way counts as inactive or inconclusive. % is scaled to controls: 0 for no effect and ±100 for the full control effect.

SMILES	RORgamma inh	DT40 TDP1 no CPT	ELG1 repair inh	DT40 TDP1 CPT	IL1B secr inh	Gal4-VP16 FLuc
COc1ccc(OCCCC(=O)OCC(=O)NNC(=O)c2ccc([N+](=O)[O-])cc2)cc1	/	5%	?	10%	1	/
O=C1N[C@@H](Cc2ccccc2)C(=O)N2[C@@H]1C[C@]1(Br)c3ccccc3N(S(=O)(=O)c3ccccc3)[C@H]21	/	?	/	?	34	/
O=C(NCc1nnnn1-c1ccc(F)c(F)c1)c1ccc(S(=O)(=O)N2CCOCC2)cc1	/	-22%	2%	-9%	1	/
C[C@H]1CN([C@@H](C)CO)C(=O)CCCn2cc(nn2)CO[C@@H]1CN(C)S(=O)(=O)c1ccc(C#N)cc1	/	-30%	/	11%	11	/
Clc1ccc(-c2nnc(-c3ccccc3)c(-c3ccccc3)n2)cc1	-3%	-30%	0%	-13%	-12	3%
O=C(NCCC1CCCCN1S(=O)(=O)c1ccccc1)C(=O)Nc1ccc(F)cc1F (stereo unspecified)	/	18µM*	-19%	18µM*	?	/
COC(=O)C(C(=O)OC)c1ccccc1NS(=O)(=O)c1ccc(C)cc1	/	20%	/	-6%	63	/
CC(SCc1nc2sc3c(c2c(=O)[nH]1)CCCC3)C(=O)Nc1ccccn1 (stereo unspecified)	/	-26%	21%	-20%	14	/
S=C(NCCc1c[nH]c2ccccc12)NC1CCCCC1	14µM*	?	-9%	?	-52*	-26%
CCOC(=O)C1CCCCN1Cc1cccc(Oc2ccccc2)c1 (stereo unspecified)	43%	?	-2%	-5%	-5	2%
CCOC(=O)c1c(C)[nH]c(C(=O)OCC(=O)Nc2cccnc2Cl)c1C	/	?	?	-11%	-7	/
Cc1cccc(-c2nc3ccccc3c(=O)n2N)c1	6%	-29%	-2%	9%	-5	3%
O=C(c1cc2ccccc2oc1=O)N1CCN(c2ccc(Cl)cc2)CC1	/	21µM*	/	?	/	/
O=C(Cn1c2ccccc2c2nc3n(c(=O)c21)CCS3)Nc1ccccc1	-13%	?	?	21µM*	-9	-4%
Cc1ccc(C(C)C)c(OCCNC(=O)c2ccccc2O)c1	2%	26µM*	?	15µM*	-81*	?
CC#CC[N+](C)(C)CCCCCCCCCC	7%	1.8µM*	?	2.3µM*	-59*	-13%
COc1ccc(NC(=O)CSc2nc(C)c3c(c2C#N)CCCC3)cc1	-15%	-12%	7%	?	-2	-3%
COc1ccccc1CNC(=O)c1ccccc1OC	36%	-20%	13%	-21%	?	-4%
Cc1ccccc1NC(=S)N(CCN1CCCCC1)Cc1ccco1	-38%	?	-2%	-28%	16	5%
CCOc1ccc(CSC(=N)N)cc1[N+](=O)[O-]	1%	?	?	23µM*	-97*	-7%
COc1ccccc1C(=O)Nc1cc2c(cc1N1CCCCC1)n(C)c(=O)n2C	/	13µM*	/	5.8µM*	/	/
COc1ccc2nc(NC(=O)Nc3ccccc3OC)sc2c1	1%	5.2µM*	?	9.2µM*	-7	-1%
C[C@H]1C2=C3C(CC[C@H]4C(OCc5ccc(F)cc5C(F)(F)F)OC[C@](C)([C@@H]34)N(C(=O)OC(C)(C)C)C2)C(CO)C1CO (stereo partly specified)	1%	/	/	/	/	6%
COc1cc(OC)cc(-n2c(=O)[nH]c3cc(C(=O)NCCc4ccc(C)cc4)ccc3c2=O)c1	/	-4%	/	-16%	/	/
Cc1cccc(-c2nc(CN3CCCC(C(=O)NC4CCCCCC4)C3)c(C)o2)c1 (stereo unspecified)	-12%	18µM*	?	21µM*	-66*	7%
SMILES	RORgamma inh	DT40 TDP1 no CPT	ELG1 repair inh	DT40 TDP1 CPT	IL1B secr inh	Gal4-VP16 FLuc
CCCCn1cc(S(=O)(=O)c2ccc(CC)cc2)c(=O)c2cc(F)c(N3CCOCC3)cc21	/	18µM*	/	?	/	/
CCOC(=O)c1ccc(NC2=CC(c3ccc(O)c(OCC)c3)N(c3ccc(C(=O)OCC)cc3)C2=O)cc1 (stereo unspecified)	/	13µM*	/	13µM*	/	/
CN(C)c1cnn(-c2ccccc2)c(=O)c1Cl	-22%	-6%	?	-23%	9	-11%
CCCCC1=CC2=C(c3ccco3)C(=O)C(C)(OC(=O)c3cccs3)C(=O)C2=CO1 (stereo unspecified)	-1%	/	/	/	/	-3%
COc1ccc(-c2cc3ccccc3n2CC(O)CN2CCCCC2)cc1 (stereo unspecified)	7%	-18%	-4%	-24%	-27	0%
O=C(Nc1ccon1)c1ccc(Cl)c(S(=O)(=O)N2CCCCC2)c1	1.4µM*	23µM*	-8%	?	i	2.2µM*
C/C(CCN1CCCc2nc(C)c(C)cc21)=N\O[C@@H](C)c1cn([C@@H]2COC[C@@H]2O)nn1	10%[10 µM]	/	/	/	/	1%[10 µM]
CCCCOCc1cc(CN2CCN(c3cccc(Cl)c3)CC2)c(O)c2ncccc12	/	3.3µM*	/	16µM*	/	/
COc1ccc(C(=O)/C(C#N)=N/Nc2ccccc2[N+](=O)[O-])cc1	?	1.8µM*	?	2.3µM*	-22	?
CCCc1c(C(=O)N/N=C(\C)c2ccccc2O)nnn1-c1nonc1N	/	8.2µM*	/	8.2µM*	0	/
CCCN(C(=O)CSc1nnc(-c2ccncc2)n1CCC)c1c(N)n(Cc2ccccc2)c(=O)[nH]c1=O	/	4%	/	1%	-4	/
COc1ccc(C(=O)NC(=O)COC(=O)CCS(=O)(=O)c2ccc(C)cc2)cc1	/	6%	16%	-5%	4	/
CC(=O)c1ccc(N2CCN(C(=O)c3ccc4[nH]c(C)c(C)c4c3)CC2)cc1	/	16µM*	-19%	21µM*	-12	/
CC(=O)Nc1ccc(S(=O)(=O)NC(CC(=O)N(C)Cc2ccccc2)C(C)C)cc1 (stereo unspecified)	0%	23µM*	-11%	12µM*	-3	1%
COc1cc(OC)c2cc(C(=O)N/N=C/c3ccccc3O)[nH]c2c1	6.3µM*	4.6µM*	-15%	4.6µM*	68	5.6µM*
CCOC(=O)[C@]12CCC=C1N(Cc1ccco1)C(=O)[C@H](CC(=O)NCc1cccc3ccccc13)C2	/	-17%	/	-16%	-14	/
CCOC(=O)/C(=C/C=C1\Sc2cc(OCC)c(OCC)cc2N1CC)C(C)=O	16%	4.6µM*	?	7.3µM*	-2	1%
